Test results from PubChem BioAssay (EPA / NIEHS).
Records with an inconclusive call do not appear. Where a structure was tested more than once in an assay, its records may differ in their call. Activity calls are given as the source filed them. Rule for the calls, unless noted: active = hit-call score of the fitted dose curve at least 0.9, where 1 is the maximum; inconclusive = response in the unintended direction; inactive = score below 0.9.

Tests used:
[1] = ATG_Oct_MLP_CIS: Attagene CIS-FACTORIAL HepG2 Assay for human Octamer-Binding Transcription Factor (Oct) (AID 2282993; active = hit-call score of the fitted dose curve at least 0.9, where 1 is the maximum; inactive = score below 0.9); conditions: HepG2 Attagene cis-factorial Oct reporter, mRNA; actives raise or lower the signal
Method in brief: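 HepG2 cells transiently transfected with cis-promoter-driven multiplexed reporter transcription units, dosed for 24 h. Reporter mRNA quantified by RT-PCR, fluorescent labelling, HpaI digestion and capillary electrophoresis; bidirectional fits versus DMSO baseline.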

[2] = target: Cellular tumor antigen p53 (Homo sapiens) (UniProt P04637); experiment: ATG_p53_CIS: Attagene CIS-FACTORIAL HepG2 Assay for human p53 Transcription Factor (AID 2282994; active = hit-call score of the fitted dose curve at least 0.9, where 1 is the maximum; inactive = score below 0.9); conditions: HepG2 p53 cis-element reporter, Attagene mRNA; actives raise or lower the signal
Cellular tumor antigen p53 (Homo sapiens), sequence (P04637 whole entry, looked up): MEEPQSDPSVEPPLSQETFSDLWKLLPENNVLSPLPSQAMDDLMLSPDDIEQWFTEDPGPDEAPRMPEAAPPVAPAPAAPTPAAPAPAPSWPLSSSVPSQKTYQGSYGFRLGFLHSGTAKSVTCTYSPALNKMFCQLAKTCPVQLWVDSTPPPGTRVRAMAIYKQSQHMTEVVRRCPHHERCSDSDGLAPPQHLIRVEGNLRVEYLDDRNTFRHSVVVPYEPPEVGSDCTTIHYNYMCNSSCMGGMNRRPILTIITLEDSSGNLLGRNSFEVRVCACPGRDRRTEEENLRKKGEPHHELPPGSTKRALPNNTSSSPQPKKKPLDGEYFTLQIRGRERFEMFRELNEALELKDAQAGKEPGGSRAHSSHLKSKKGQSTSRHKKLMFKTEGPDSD
Method in brief: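 Multiplexed reporter mRNA assay in human HepG2 liver cells; cis-regulated units report endogenous factor activity. Values come from bidirectional curve fitting against DMSO negative control after 24 h treatment.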

[3] = BSK_3C_TissueFactor: BioMAP Diversity Plus: 3C Assay for Tissue Factor Biomarker Activity (AID 2282997; active = hit-call score of the fitted dose curve at least 0.9, where 1 is the maximum; inactive = score below 0.9); conditions: BioMAP 3C HUVEC, tissue factor biomarker readout; actives raise or lower the signal
Method in brief: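 Values derive from bidirectional curve fitting against DMSO of Tissue Factor ELISA signals, taken 24 h after dosing primary human umbilical vein endothelial cells.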

[4] = BSK_3C_uPAR: BioMAP Diversity Plus: 3C Assay for Urokinase-type plasminogen activator receptor (uPAR) Biomarker Activity (AID 2282998; active = hit-call score of the fitted dose curve at least 0.9, where 1 is the maximum; inactive = score below 0.9); conditions: BioMAP 3C HUVEC, uPAR biomarker ELISA; actives raise or lower the signal
Method in brief: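 Human umbilical vein endothelial primary cells were exposed to test chemical for 24 h. Cell-surface uPAR was then quantified by ELISA, and responses were fitted bidirectionally against DMSO as negative control and baseline.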

[5] = BSK_3C_VCAM1: BioMAP Diversity Plus: 3C Assay for Vascular cell adhesion molecule 1 (VCAM1) Biomarker Activity (AID 2282999; active = hit-call score of the fitted dose curve at least 0.9, where 1 is the maximum; inactive = score below 0.9); conditions: BioMAP 3C HUVEC, VCAM1 ELISA, cytokine-stimulated; actives raise or lower the signal
Method in brief: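 Human umbilical vein endothelial cells (3C system), biomarker read by ELISA 24 h after dosing; bidirectional fit against DMSO baseline. Cytotoxicity tracked by SRB total-protein staining in parallel cultures at biomarker time.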

[6] = BSK_4H_Eotaxin3: BioMAP Diversity Plus: 4H Assay for Eotaxin 3 Biomarker Activity (AID 2283000; active = hit-call score of the fitted dose curve at least 0.9, where 1 is the maximum; inactive = score below 0.9;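 note: CCL26 protein level quantified by ELISA in parallel with SRB cytotoxicity check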); conditions: primary human endothelial cells (HUVEC); actives raise or lower the signal
Method in brief: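 Endothelial primary cells (human umbilical vein) exposed to compound for 24 h. ELISA detection of Eotaxin-3.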

[7] = read-out: Intercellular Adhesion Molecule 1 (ICAM1), ICAM1 (gene 3383); experiment: BSK_3C_ICAM1: BioMAP Diversity Plus: 3C Assay for Intercellular Adhesion Molecule 1 (ICAM1) Biomarker Activity (AID 2283003; active = hit-call score of the fitted dose curve at least 0.9, where 1 is the maximum; inactive = score below 0.9); conditions: primary human endothelial cells (HUVEC); actives raise or lower the signal
Method in brief: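 Primary human umbilical vein endothelial cells in the BioMAP 3C system were exposed to chemicals for 24 h, then ICAM-1 was quantified by ELISA. Activity was fitted bidirectionally against the DMSO negative control baseline.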

[8] = target: human Retinoic Acid Receptor beta (RARb), RARB (gene 5915) (UniProt P10826); experiment: ATG_RARb_TRANS: Attagene TRANS-FACTORIAL HepG2 Assay for human Retinoic Acid Receptor beta (AID 2283004)
human Retinoic Acid Receptor beta (RARb), RARB (gene 5915), sequence (P10826 whole entry, looked up, the tested form may be a part): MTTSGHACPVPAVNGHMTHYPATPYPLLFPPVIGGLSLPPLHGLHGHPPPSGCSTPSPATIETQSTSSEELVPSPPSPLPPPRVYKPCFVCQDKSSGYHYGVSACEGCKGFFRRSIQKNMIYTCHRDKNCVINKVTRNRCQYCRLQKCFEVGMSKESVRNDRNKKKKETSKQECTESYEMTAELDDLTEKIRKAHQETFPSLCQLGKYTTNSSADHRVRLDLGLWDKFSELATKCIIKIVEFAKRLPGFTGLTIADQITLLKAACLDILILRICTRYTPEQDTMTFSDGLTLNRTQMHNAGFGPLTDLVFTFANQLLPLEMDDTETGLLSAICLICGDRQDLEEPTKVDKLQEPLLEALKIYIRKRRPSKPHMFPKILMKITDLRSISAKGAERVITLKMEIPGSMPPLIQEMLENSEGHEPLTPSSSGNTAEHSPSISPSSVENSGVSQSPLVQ
Method in brief: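 HepG2, transient MRTU transfection, NR–Gal4 chimera, 24 h treatment; RT-PCR plus CE fluorescence detection of reporter mRNA; gain of signal vs DMSO.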

[9] = target: Retinoic acid receptor alpha (Homo sapiens) (UniProt P10276); experiment: ATG_RARa_TRANS: Attagene TRANS-FACTORIAL HepG2 Assay for human Retinoic Acid Receptor alpha (RARa) (AID 2283005)
Retinoic acid receptor alpha (Homo sapiens), sequence (P10276 whole entry, looked up, the tested form may be a part): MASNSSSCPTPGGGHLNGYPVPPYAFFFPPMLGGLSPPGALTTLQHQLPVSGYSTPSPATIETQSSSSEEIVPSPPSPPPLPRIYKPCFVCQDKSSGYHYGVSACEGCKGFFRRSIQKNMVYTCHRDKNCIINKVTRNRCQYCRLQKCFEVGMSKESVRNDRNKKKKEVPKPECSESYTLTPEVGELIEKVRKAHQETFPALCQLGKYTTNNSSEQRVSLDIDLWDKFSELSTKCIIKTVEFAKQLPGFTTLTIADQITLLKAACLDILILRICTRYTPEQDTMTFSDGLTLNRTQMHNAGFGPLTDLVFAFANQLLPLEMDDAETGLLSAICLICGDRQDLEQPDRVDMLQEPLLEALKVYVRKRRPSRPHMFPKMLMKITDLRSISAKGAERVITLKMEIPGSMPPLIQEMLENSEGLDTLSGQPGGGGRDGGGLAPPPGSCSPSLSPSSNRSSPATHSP
Method in brief: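 HepG2 transiently transfected with multiplex GAL4-UAS reporter units including a human RARa–GAL4 chimera; 24 h compound exposure. Reporter mRNA quantified by RT-PCR, 6-FAM labeling and capillary electrophoresis; gain of signal versus DMSO.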

[10] = BSK_3C_Proliferation: Cell Proliferation Assessment in the BioMAP Diversity Plus: 3C Assay (AID 2283006; active = hit-call score of the fitted dose curve at least 0.9, where 1 is the maximum; inactive = score below 0.9;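 for AC50: potency may reflect either rise or fall in cell number versus DMSO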); conditions: primary human endothelial cells (HUVEC)
Method in brief: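 Human umbilical vein endothelial cells were grown sub-confluent and exposed to chemical for 48 h, then fixed with 10% TCA and stained with 0.1% sulforhodamine B; absorbance at 560 nm gave relative cell number, fitted bidirectionally against DMSO baseline.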

[11] = target: Nuclear receptor subfamily 1 group I member 2 (Homo sapiens) (UniProt O75469); experiment: ATG_PXR_TRANS: Attagene TRANS-FACTORIAL HepG2 Assay for human Pregnane X Receptor (PXR) (AID 2283008)
Nuclear receptor subfamily 1 group I member 2 (Homo sapiens), sequence (O75469 whole entry, looked up, the tested form may be a part): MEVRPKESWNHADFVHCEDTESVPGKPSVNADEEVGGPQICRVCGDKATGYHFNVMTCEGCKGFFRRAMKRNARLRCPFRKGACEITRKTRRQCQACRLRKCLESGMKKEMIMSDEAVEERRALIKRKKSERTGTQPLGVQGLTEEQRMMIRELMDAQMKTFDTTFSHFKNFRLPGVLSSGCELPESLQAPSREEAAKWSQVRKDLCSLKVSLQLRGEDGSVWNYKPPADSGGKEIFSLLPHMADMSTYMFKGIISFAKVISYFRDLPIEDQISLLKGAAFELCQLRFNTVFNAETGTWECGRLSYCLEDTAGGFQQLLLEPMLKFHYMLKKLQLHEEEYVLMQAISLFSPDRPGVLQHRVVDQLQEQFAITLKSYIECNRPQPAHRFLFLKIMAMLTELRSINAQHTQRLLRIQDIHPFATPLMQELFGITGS
Method in brief: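 Measures mRNA induction of a GAL4-UAS-driven reporter in human HepG2 cells transiently expressing PXR fused to Gal4, following 24 h treatment. DMSO served as negative control and baseline.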

[12] = target: human RAR-related Orphan Receptor beta (RORb), RORB (gene 6096) (UniProt Q92753); experiment: ATG_RORb_TRANS: Attagene TRANS-FACTORIAL HepG2 Assay for human RAR-related Orphan Receptor beta (RORb) (AID 2283010)
human RAR-related Orphan Receptor beta (RORb), RORB (gene 6096), sequence (Q92753 whole entry, looked up, the tested form may be a part): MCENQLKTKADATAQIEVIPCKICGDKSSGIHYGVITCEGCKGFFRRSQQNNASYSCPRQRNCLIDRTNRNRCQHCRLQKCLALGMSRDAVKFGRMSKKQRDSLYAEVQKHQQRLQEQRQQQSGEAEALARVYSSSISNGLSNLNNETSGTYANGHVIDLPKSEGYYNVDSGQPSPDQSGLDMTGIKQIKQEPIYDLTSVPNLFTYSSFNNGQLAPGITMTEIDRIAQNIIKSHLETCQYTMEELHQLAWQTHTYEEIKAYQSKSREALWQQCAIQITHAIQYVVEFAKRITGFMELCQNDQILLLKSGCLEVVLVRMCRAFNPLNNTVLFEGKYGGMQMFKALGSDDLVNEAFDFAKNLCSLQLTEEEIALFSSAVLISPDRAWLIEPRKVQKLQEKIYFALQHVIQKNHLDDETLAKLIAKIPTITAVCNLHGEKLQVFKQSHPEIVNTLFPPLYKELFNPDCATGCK
Method in brief: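 HepG2 cells were transiently transfected with multiplexed GAL4-UAS reporter units expressing chimeric nuclear receptor–GAL4 proteins, then dosed for 24 h. Reporter mRNA was quantified by RT-PCR with fluorescent labelling and capillary electrophoresis; gain of signal was fitted relative to DMSO.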

[13] = target: human RAR-related Orphan Receptor gamma (RORg), RORC (gene 6097) (UniProt P51449); experiment: ATG_RORg_TRANS: Attagene TRANS-FACTORIAL HepG2 Assay for human RAR-related Orphan Receptor gamma (RORg) (AID 2283011)
human RAR-related Orphan Receptor gamma (RORg), RORC (gene 6097), sequence (P51449 whole entry, looked up, the tested form may be a part): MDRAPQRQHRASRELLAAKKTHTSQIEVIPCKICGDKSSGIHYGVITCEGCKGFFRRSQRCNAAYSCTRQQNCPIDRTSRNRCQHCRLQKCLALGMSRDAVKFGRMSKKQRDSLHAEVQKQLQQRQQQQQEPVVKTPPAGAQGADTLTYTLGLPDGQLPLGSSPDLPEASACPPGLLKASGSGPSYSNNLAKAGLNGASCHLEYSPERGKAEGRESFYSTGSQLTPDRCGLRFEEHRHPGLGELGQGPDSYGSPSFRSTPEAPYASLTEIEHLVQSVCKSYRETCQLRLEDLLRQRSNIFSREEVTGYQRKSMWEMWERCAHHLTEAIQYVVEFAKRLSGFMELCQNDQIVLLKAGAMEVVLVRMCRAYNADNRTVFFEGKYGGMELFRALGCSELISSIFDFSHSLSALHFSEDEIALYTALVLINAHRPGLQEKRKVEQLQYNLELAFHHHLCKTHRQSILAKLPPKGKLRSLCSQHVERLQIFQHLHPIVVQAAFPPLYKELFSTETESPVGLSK
Method in brief: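 Activity is scored as increase in GAL4-UAS reporter mRNA over DMSO, detected by fluorescent RT-PCR and capillary electrophoresis in HepG2 cells transiently expressing a RORg-Gal4 chimera, 24 h after dosing.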

[14] = target: human Retinoid X Receptor beta (RXRb), RXRB (gene 6257) (UniProt P28702); experiment: ATG_RXRb_TRANS: Attagene TRANS-FACTORIAL HepG2 Assay for human Retinoid X Receptor beta (RXRb) (AID 2283013)
Method in brief: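 HepG2 cells transiently transfected with multiplexed reporter units driven by GAL4-UAS and exogenous chimeric NR-Gal4 proteins; treated 24 h. Reporter mRNA measured by RT-PCR, 6-FAM labelling and capillary electrophoresis; gain-of-signal fitted versus DMSO baseline.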

[15] = target: human Peroxisome Proliferator-activated Receptor alpha (PPARa), PPARA (gene 5465) (UniProt Q07869); experiment: ATG_PPARa_TRANS: Attagene TRANS-FACTORIAL HepG2 Assay for human Peroxisome Proliferator-activated Receptor alpha (PPARa) (AID 2283001)
human Peroxisome Proliferator-activated Receptor alpha (PPARa), PPARA (gene 5465), sequence (Q07869 whole entry, looked up, the tested form may be a part): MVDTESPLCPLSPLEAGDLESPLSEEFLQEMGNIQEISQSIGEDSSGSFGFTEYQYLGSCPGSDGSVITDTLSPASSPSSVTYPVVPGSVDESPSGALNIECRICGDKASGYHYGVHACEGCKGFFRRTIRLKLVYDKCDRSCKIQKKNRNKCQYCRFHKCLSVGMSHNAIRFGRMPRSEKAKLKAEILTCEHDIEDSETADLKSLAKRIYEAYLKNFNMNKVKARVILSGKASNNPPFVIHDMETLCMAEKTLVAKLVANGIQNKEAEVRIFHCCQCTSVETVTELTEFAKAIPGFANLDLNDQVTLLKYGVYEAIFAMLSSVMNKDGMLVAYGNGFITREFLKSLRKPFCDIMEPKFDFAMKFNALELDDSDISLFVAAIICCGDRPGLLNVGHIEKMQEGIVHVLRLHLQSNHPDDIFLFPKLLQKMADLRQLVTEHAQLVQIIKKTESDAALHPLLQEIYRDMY
Method in brief: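 Measures transcriptional activity of an exogenous chimeric PPARa-Gal4 protein in transiently transfected HepG2 cells after 24 h dosing. Reporter mRNA quantified via RT-PCR and capillary electrophoresis; DMSO served as negative control.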

[16] = target: human Peroxisome Proliferator-activated Receptor delta (PPARd), PPARD (gene 5467) (UniProt Q03181); experiment: ATG_PPARd_TRANS: Attagene TRANS-FACTORIAL HepG2 Assay for human Peroxisome Proliferator-activated Receptor delta (PPARd) (AID 2283002)
Method in brief: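 HepG2 cells transiently transfected with GAL4-UAS multiplexed reporter units driven by exogenous chimeric NR-GAL4 proteins; 24 h compound exposure. Reporter mRNA measured by RT-PCR, 6-FAM primer extension, HpaI digestion and capillary electrophoresis; gain of signal fitted relative to DMSO.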

[17] = target: Peroxisome proliferator-activated receptor gamma (Homo sapiens) (UniProt P37231); experiment: ATG_PPARg_TRANS: Attagene TRANS-FACTORIAL HepG2 Assay for human Peroxisome Proliferator-activated Receptor-gamma (PPARg) (AID 2283007)
Peroxisome proliferator-activated receptor gamma (Homo sapiens), sequence (P37231 whole entry, looked up, the tested form may be a part): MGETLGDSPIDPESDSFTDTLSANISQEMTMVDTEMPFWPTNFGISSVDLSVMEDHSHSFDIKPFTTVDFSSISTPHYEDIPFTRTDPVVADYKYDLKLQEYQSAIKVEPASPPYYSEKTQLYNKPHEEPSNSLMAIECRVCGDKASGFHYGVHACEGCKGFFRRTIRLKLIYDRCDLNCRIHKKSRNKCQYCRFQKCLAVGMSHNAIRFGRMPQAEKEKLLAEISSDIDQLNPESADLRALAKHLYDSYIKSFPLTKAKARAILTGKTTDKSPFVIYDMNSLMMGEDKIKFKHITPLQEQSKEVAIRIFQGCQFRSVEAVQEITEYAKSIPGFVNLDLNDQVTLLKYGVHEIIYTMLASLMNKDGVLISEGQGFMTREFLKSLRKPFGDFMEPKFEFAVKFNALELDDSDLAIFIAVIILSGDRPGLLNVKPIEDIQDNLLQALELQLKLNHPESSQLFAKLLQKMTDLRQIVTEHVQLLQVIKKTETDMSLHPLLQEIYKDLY
Method in brief: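 A TRANS-format multiplexed reporter assay measures activity of an exogenous chimeric NR-Gal4 protein in HepG2 cells. After 24 h of chemical exposure, reporter transcripts are amplified, fluorescently labelled and sized by capillary electrophoresis, with gain of signal scored against DMSO.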

[18] = target: human Retinoic Acid Receptor gamma (RARg), RARG (gene 5916) (UniProt P13631); experiment: ATG_RARg_TRANS: Attagene TRANS-FACTORIAL HepG2 Assay for human Retinoic Acid Receptor gamma (RARg) (AID 2283009)
Method in brief: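 HepG2 cells transiently transfected with multiplexed reporter units expressing chimeric RARg-GAL4 and GAL4-UAS-driven reporters; 24 h compound exposure. Reporter mRNA quantified by RT-PCR with fluorescent labelling and capillary electrophoresis; gain-of-signal fitted relative to DMSO baseline.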

[19] = target: Retinoic acid receptor RXR-alpha (Homo sapiens) (UniProt P19793); experiment: ATG_RXRa_TRANS: Attagene TRANS-FACTORIAL HepG2 Assay for human Retinoid X Receptor alpha (RXRa) (AID 2283012)
Retinoic acid receptor RXR-alpha (Homo sapiens), sequence (P19793 whole entry, looked up, the tested form may be a part): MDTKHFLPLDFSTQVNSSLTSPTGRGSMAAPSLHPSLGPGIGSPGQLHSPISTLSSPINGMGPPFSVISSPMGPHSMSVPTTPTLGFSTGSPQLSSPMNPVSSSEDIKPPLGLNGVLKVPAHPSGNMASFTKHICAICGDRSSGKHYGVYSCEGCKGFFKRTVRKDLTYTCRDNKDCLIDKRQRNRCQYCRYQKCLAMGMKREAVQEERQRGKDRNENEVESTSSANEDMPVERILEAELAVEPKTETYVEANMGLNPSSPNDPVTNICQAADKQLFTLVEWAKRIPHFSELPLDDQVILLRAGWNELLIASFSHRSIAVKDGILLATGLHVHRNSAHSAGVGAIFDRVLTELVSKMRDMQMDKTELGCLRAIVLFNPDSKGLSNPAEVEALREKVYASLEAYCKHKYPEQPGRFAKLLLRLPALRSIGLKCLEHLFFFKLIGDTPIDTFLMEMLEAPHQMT
Method in brief: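 HepG2 cells transiently transfected with multiplexed GAL4-UAS reporter units and chimeric NR-GAL4 fusions, dosed 24 h. Reporter mRNA measured by RT-PCR, FAM labelling, HpaI digestion and capillary electrophoresis; gain-of-signal fitted relative to DMSO baseline.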

[20] = target: human Thyroid Receptor alpha (THRa1), THRA (gene 7067) (UniProt P10827); experiment: ATG_THRa1_TRANS: Attagene TRANS-FACTORIAL HepG2 Assay for human Thyroid Receptor alpha (THRa1) (AID 2283014)
human Thyroid Receptor alpha (THRa1), THRA (gene 7067), sequence (P10827 whole entry, looked up, the tested form may be a part): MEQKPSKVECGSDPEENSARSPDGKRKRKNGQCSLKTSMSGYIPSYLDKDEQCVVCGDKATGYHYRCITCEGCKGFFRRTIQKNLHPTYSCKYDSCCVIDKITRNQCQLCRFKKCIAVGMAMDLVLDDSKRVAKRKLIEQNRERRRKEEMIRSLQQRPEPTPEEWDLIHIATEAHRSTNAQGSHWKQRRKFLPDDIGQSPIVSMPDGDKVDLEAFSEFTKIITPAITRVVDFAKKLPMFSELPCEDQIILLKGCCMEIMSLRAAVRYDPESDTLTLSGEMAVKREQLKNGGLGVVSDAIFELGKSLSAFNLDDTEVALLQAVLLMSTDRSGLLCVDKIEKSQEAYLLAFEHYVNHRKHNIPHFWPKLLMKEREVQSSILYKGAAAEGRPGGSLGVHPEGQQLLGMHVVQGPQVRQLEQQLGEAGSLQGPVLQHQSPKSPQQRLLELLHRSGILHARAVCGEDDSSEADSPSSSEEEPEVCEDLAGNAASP
Method in brief: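 First, HepG2 cells receive multiple GAL4-UAS reporter units and the chimeric receptor. They are then dosed for 24 h, after which RNA is reverse-transcribed, amplified, labelled, HpaI-cut and sized by capillary electrophoresis; gain relative to DMSO is scored.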

Measured: AC50

CC(C)=CC1C(C(=O)OCc2cccc(Oc3ccccc3)c2)C1(C)C (stereo not drawn)
active: [10] 20 µM | [11] 9.55 µM
not listed: [15] | [16] | [17] | [18] | [19] | [20]
inactive: all other assays above

Brc1ccc(Br)cc1
inactive: [1] | [2] | [15] | [16] | [9] | [17] | [12]

Clc1cc(C(Cl)(Cl)Cl)cnc1Cl
active: [1] 15.6 µM | [2] 14.7 µM
inactive: [15] | [16] | [8] | [17] | [11] | [12]

C[CH2][Hg][S]c1ccccc1C(=O)O
active: [1] 2.87 µM | [17] 3.71 µM | [14] 1.72 µM
not listed: [3] | [4] | [5] | [6] | [7] | [10] | [16]
inactive: all other assays above

N#Cc1ccc(Cl)cc1
inactive: [1] | [2] | [15] | [16] | [17] | [11] | [18] | [12] | [19] | [14]

Brc1c(Br)c(Br)c(Oc2c(Br)c(Br)c(Br)c(Br)c2Br)c(Br)c1Br
not listed: [3] | [4] | [5] | [6] | [7] | [8] | [10] | [20]
inactive: all other assays above

CCOP(=S)(OCC)SCS(=O)(=O)C(C)(C)C
active: [11] 2.41 µM
not listed: [9] | [12] | [15] | [16] | [18] | [19] | [20]
inactive: all other assays above

CN(C)[C@@H]1C(=O)C(C(N)=O)=C(O)[C@@]2(O)C(=O)C3=C(O)c4c(O)ccc(Cl)c4[C@@](C)(O)[C@H]3C[C@@H]12
inactive: [1] | [2] | [15] | [16] | [18] | [13] | [19] | [20]

C[C@H]1C(=O)O[C@@H]2CCN3CC=C(COC(=O)[C@](C)(O)[C@]1(C)O)[C@H]23
inactive: [1] | [2] | [15] | [16] | [8] | [17] | [11]

CCOP(=O)(OCC)SCCSCC
not listed: [8] | [15] | [16] | [19]
inactive: all other assays above
